Reference: PubChem BioAssay (NCI)
This is part of a sample that, as a whole, favours compounds with a hit. Of some 83,000 tested, about 20% had one in any assay.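 How to read the values: 0–100, growth inhibition (40 = 60% inhibited); 0, no net growth; -100 to 0, cell death (-40 = 40% of starting cells died; -100 = all dead).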 Values without a mark were called inactive. Activity calls are given as the source filed them. Rule for the calls: active = growth percent below 10; inactive = the rest.

How the values were obtained:
Experiment in all cases: NCI-60 one-dose screen, 48 h (100 = growth as untreated, 0 = no growth, -100 = all killed)
Details in all cases: 10 µM unless noted
NCI-H23 lung = test system: NCI-H23 lung
NCI-H226 lung = test system: NCI-H226 lung
NCI-H322M lung = test system: NCI-H322M lung
HOP-62 NSCLC = test system: HOP-62 NSCLC
NCI-H460 lung = test system: NCI-H460 lung
HOP-92 NSCLC = test system: HOP-92 NSCLC
NCI-H522 lung = test system: NCI-H522 lung
A549/ATCC NSCLC = test system: A549/ATCC NSCLC
786-0 renal = test system: 786-0 renal
COLO 205 colon = test system: COLO 205 colon
DU-145 prostate = test system: DU-145 prostate
K-562 leukemia = test system: K-562 leukemia
MALME-3M melanoma = test system: MALME-3M melanoma
MDA-MB-231 breast = test system: MDA-MB-231 breast
RXF 393 renal = test system: RXF 393 renal
SF-268 CNS = test system: SF-268 CNS
SF-295 CNS = test system: SF-295 CNS
SF-539 CNS = test system: SF-539 CNS
UACC-257 melanoma = test system: UACC-257 melanoma
M14 melanoma = test system: M14 melanoma

| SMILES | growth (NCI-H23 lung) | growth (NCI-H226 lung) | growth (NCI-H322M lung) | growth (HOP-62 NSCLC) | growth (NCI-H460 lung) | growth (HOP-92 NSCLC) | growth (NCI-H522 lung) | growth (A549/ATCC NSCLC) | growth (786-0 renal) | growth (COLO 205 colon) | growth (DU-145 prostate) | growth (K-562 leukemia) | growth (MALME-3M melanoma) | growth (MDA-MB-231 breast) | growth (RXF 393 renal) | growth (SF-268 CNS) | growth (SF-295 CNS) | growth (SF-539 CNS) | growth (UACC-257 melanoma) | growth (M14 melanoma) |
| --- | --- | --- | --- | --- | --- | --- | --- | --- | --- | --- | --- | --- | --- | --- | --- | --- | --- | --- | --- | --- |
| Nc1c(C(=O)Nc2ccccc2C(F)(F)F)sc2nc3c(cc12)CCC3 | 95.7% | 82.6% | 87.5% | 88.6% | 105% | 96.6% | 85.7% | 90.4% | 93% | 115% | 108% | 94.4% | 99.8% | 92% | 84.6% | 106% | 95.1% | 100% | 101% | 113% |
| CC(C)(Sc1cc(C(C)(C)C)c(O)c(C(C)(C)C)c1)Sc1cc(C(C)(C)C)c(OC(=O)CCCC(=O)O)c(C(C)(C)C)c1 | 39.9% | 66.2% | 60.4% | 67% | 37% | 40.2% | 46.4% | 35% | 56.1% | 64.3% | 59.4% | 41.6% | 75.4% | 74.2% | 73.3% | 63.1% | 50.4% | 62.7% | 74.6% | 54.6% |
| [O-]/[N+](=C\c1ccc(-n2cc(Cc3ccccc3Cc3cn(-c4ccc(/C=[N+](/[O-])c5ccccc5)cc4)nn3)nn2)cc1)c1ccccc1 | 94.7% | 101% | 93.3% | 100% | 108% | 112% | 97% | 105% | 97.5% | 107% | 106% | 86.6% | 102% | 103% | 116% | 92.8% | 99.5% | 92.2% | 108% | 101% |
| COc1ccc(/C=C(\C#N)n2nnc3cc(F)c(F)cc32)cc1 | 74.7% | 101% | 72.6% | 49.6% | 87.8% | 72.3% | 12.7% | 51.7% | 60.8% | 38.2% | 47.6% | 8.72% (active) | 45.6% | 64.9% | 85.8% | 68.6% | 72.3% | 44.5% | 81.9% | 6.43% (active) |
| N#Cc1c(-c2ccc(Cl)cc2)c(C#N)c2c(C#N)c(N)nn2c1N | 98.1% | 86.8% | 81.7% | 79.5% | 86.9% | 61% | 64.8% | 77.4% | 86.6% | 95.2% | 84% | 89.3% | 106% | 71.3% | 79.7% | 83.7% | 83.3% | 78% | 89.2% | 103% |
| N#CC1=C(N)Oc2c(c(=O)[nH]c3ccc(Cl)cc23)C12C(=O)c1ccccc1C2=O | 93.4% | 88.2% | 93% | 88.2% | 92.5% | 98.6% | 105% | 93.6% | 96.4% | 110% | 106% | 126% | 95% | 90.3% | 101% | 92% | 104% | 92.3% | 101% | 97.8% |
| O=C(Nc1cccc2ccccc12)NC1CC1 | 105% | 99.9% | 111% | 89.8% | 106% | 99% | 136% | 103% | 101% | 107% | 141% | 107% | 123% | 113% | 107% | 120% | 116% | 122% | 106% | 103% |
| O=S(=O)(Nc1cc(F)cc(Cl)c1)c1ccc(-c2cnc(C3CC3)o2)cc1 | 44% | 43% | 44.5% | 40.5% | 20.7% | 26.7% | 1.55% (active) | 47.3% | 30.7% | 24.3% | 35.6% | 17.1% | 52.1% | 42.7% | 14.8% | 59.5% | 22.4% | 5.3% (active) | 62.9% | 25.2% |
